Reference: PubChem BioAssay (NCI)
The panel holds about 83,000 compounds, 20% with a hit somewhere; the sample as a whole holds those more often.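 Assay: single dose, 48 h. Readout: percent growth (0 = no net growth; negative = cell death). Active: <10.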 Values without a mark were called inactive. The source made the active and inactive calls.

Columns and labels:
Experiment in all cases: NCI-60 one-dose screen, 48 h (100 = growth as untreated, 0 = no growth, -100 = all killed)
Conditions in all cases: 10 µM unless noted
SK-MEL-2 melanoma = system: SK-MEL-2 melanoma
EKVX NSCLC = system: EKVX NSCLC
SN12C renal = system: SN12C renal
UO-31 renal = system: UO-31 renal
TK-10 renal = system: TK-10 renal
ACHN renal = system: ACHN renal
CAKI-1 renal = system: CAKI-1 renal
A498 renal = system: A498 renal
CCRF-CEM leukemia = system: CCRF-CEM leukemia
MOLT-4 leukemia = system: MOLT-4 leukemia
SR leukemia = system: SR leukemia
RPMI-8226 leukemia = system: RPMI-8226 leukemia
OVCAR-8 ovarian = system: OVCAR-8 ovarian
OVCAR-5 ovarian = system: OVCAR-5 ovarian
OVCAR-4 ovarian = system: OVCAR-4 ovarian
SK-OV-3 ovarian = system: SK-OV-3 ovarian
OVCAR-3 ovarian = system: OVCAR-3 ovarian
HS 578T breast = system: HS 578T breast
NCI/ADR-RES ovarian = system: NCI/ADR-RES ovarian
IGROV1 ovarian = system: IGROV1 ovarian

Row | SMILES | growth (SK-MEL-2 melanoma) | growth (EKVX NSCLC) | growth (SN12C renal) | growth (UO-31 renal) | growth (TK-10 renal) | growth (ACHN renal) | growth (CAKI-1 renal) | growth (A498 renal) | growth (CCRF-CEM leukemia) | growth (MOLT-4 leukemia) | growth (SR leukemia) | growth (RPMI-8226 leukemia) | growth (OVCAR-8 ovarian) | growth (OVCAR-5 ovarian) | growth (OVCAR-4 ovarian) | growth (SK-OV-3 ovarian) | growth (OVCAR-3 ovarian) | growth (HS 578T breast) | growth (NCI/ADR-RES ovarian) | growth (IGROV1 ovarian)
1 | COc1cc(NCCCCN=C(N)NC(N)=NC(C)C)c2ncccc2c1 | 43.7% | 68% | 32.6% | 71.6% | 90.4% | 108% | 116% | 133% | 48.8% | 54.1% | 98.2% | 17.5% | 45.4% | 87.2% | -9.62% (active) | 100% | -43.7% (active) | 100% | 109% | 
2 | O=C1C=CC(=O)N1c1ccc(Cc2ccc(N3C(=O)C=CC3=O)cc2)cc1 | 112% | 109% | 96.1% | 81.9% | 92.4% | 94.1% | 65.7% | 91.2% | 89.5% | 21.8% | 92.6% | 81.6% | 103% | 86.4% | 201% | 101% | 125% | 94.7% | 99.4% | 89.7%
3 | CCCCOc1ccc(NC(=O)n2nc(NC(C)=O)c3cc(NC(C)=O)ccc32)cc1 | 95% | 68.7% | 92.2% | 80.9% | 89.9% | 95.3% | 89.2% | 105% | 62.1% | 52% | 88.4% |  | 92.5% | 114% | 106% | 117% | 98% | 103% | 105% | 95.3%
4 | CC(=O)C1=C(O)C=C2Oc3c(C(=O)/C=C/c4c(Cl)cccc4Cl)c(O)c(C)c(O)c3[C@]2(C)C1=O | -49.1% (active) | -0.577% (active) | -30.9% (active) | -28.6% (active) | -30.8% (active) | -15.3% (active) | 6.78% (active) | -72.4% (active) | -25.3% (active) | -33% (active) | -31% (active) |  | -18.9% (active) | -3.17% (active) | 7.41% (active) | -30.9% (active) | -30.6% (active) | -18.1% (active) | -23.4% (active) | -8.78% (active)
5 | C=C1CC2(OC1=O)C(=O)N(CCCCCCCN1C(=O)C3(CC(=C)C(=O)O3)c3ccccc31)c1ccccc12 (stereo not given) | 61.2% | 88.4% | -50.9% (active) | -24.6% (active) | 45.2% | 15.8% | 40.3% | 53.5% | -14.8% (active) | 3.14% (active) | 3.28% (active) | -28.1% (active) | 9.09% (active) | 45.1% | 10.2% | 112% | 3.44% (active) | 62.3% | 32.6% | 10.5%
6 | Cc1ccc(SCN2CCN(c3cccc(Cl)c3)CC2)cc1 | 102% | 90.2% | 75.6% | 86.6% | 97.7% | 104% | 70.7% | 85.5% | 38.7% | 83.4% | 91.7% |  | 110% | 112% | 108% | 111% | 106% | 111% | 98.9% | 80.4%
7 | O=C(Nc1nc(-c2ccccc2)cc(-c2ccc(Cl)cc2)n1)c1ccncc1 | 98.8% | 82.3% | 104% | 70.8% | 107% | 97.4% | 77.7% | 71.5% | 98.3% | 93% | 108% | 92.3% | 100% | 104% | 90.2% | 94.6% | 98.6% | 100% | 89.1% | 
8 | Nc1ccc2c(c1)C(=O)NC2=O | 117% | 112% | 94.9% | 70.8% | 118% | 99.3% | 99.6% | 119% | -49.6% (active) | 105% | 40.7% |  | 106% | 92.8% | 82.8% | 100% | 105% | 93.5% | 95.2% | 113%
9 | Cc1ccc2c(c1)O/C(=C\c1cccc(OCC(=O)c3ccccc3)c1)C2=O | 70% | 95.5% | 107% | 78.4% | 133% | 103% | 85.1% | 106% | 129% | -34.3% (active) | 44.9% | 188% | 91.7% | 109% | 104% | 108% | 118% | 96.6% | 101% | 
10 | O=C(/C=C\c1cccc([N+](=O)[O-])c1)c1ccccc1 | 100% | 96.9% | 97.2% | -64.5% (active) | 68.1% | -50.1% (active) | 84.4% | 91.4% | -23.9% (active) | 18.9% | 12.7% |  | 74.1% | 111% | 54.4% | 115% | -83% (active) | 86.5% | 83.6% | -53% (active)
11 | COc1cnc2c(c1)C(=O)c1c-2n(CCCBr)c(=O)c2cc([N+](=O)[O-])ccc12 | 6.39% (active) | 34.2% | -15.3% (active) | -10.8% (active) | 36.5% | 3.87% (active) | 2.8% (active) | -29.8% (active) | 8.19% (active) | 7.84% (active) | 7.47% (active) | -12.9% (active) | 2.09% (active) | 5.53% (active) | 5.15% (active) | 8.4% (active) | -44.1% (active) | 36.9% | 11.6% | 
12 | CSc1nc2sc3c(c2c(=O)n1-c1ccc(C(C)C)cc1)CCC(=O)C3 | 63.8% | 23.1% | 6.68% (active) | -67.2% (active) | 7.34% (active) | -19.9% (active) | -9.77% (active) | 96.3% | -11.8% (active) | -12.6% (active) | -11.7% (active) |  | 4.63% (active) | 6.13% (active) | 14.5% | 35.6% | -27.4% (active) | 2.67% (active) | -11.1% (active) | -6.1% (active)
13 | N#Cc1c2c(nc3n[nH]c(N)c13)CCCC2 | 109% | 58.3% | 105% | 71.7% | 128% | 101% | 95.5% | 121% | 8.03% (active) | 90.7% | 93.6% | 100% | 111% | 93.8% | 101% | 116% | 100% | 117% | 105% | 
14 | CC(=O)C1=C(O)C=C2Oc3c(C(=O)/C=C/c4ccccc4)c(O)c(C)c(O)c3[C@]2(C)C1=O | -3.97% (active) | 36.7% | 23.4% | 30.7% | 33.6% | 48.2% | 46.7% | 14.3% | 22.1% | 32.6% | 30.3% |  | 14% | 78.7% | 55.4% | 40.9% | 27.5% | 50% | 16.9% | 37.1%
15 | O=C(Nc1ccc(Nc2cc(Nc3ccccc3)ncn2)cc1)Nc1cc(C(F)(F)F)ccc1F | 82.8% | 80.5% | 78.5% | 65.6% | 89.5% | 66.9% | 74.4% | 75.3% | 71.7% | 63.6% | 42% | 65.1% |  | 78.1% | 71.2% | 101% | 88.5% | 78.9% | 81.1% | 90.3%
16 | CN(C)c1ccc(/C=C(\C#N)c2nc3ccccc3s2)cc1 | 106% | 89.5% | 104% | 90.7% | 121% | 101% | 89.2% | 112% | 81.8% | 96.4% | 87.5% |  | 99.5% | 109% | 90.9% | 111% | 119% | 104% | 107% | 103%
17 | Cc1ccc2c(c1)C(=O)/C(=C/c1ccc(OCC(=O)c3ccccc3)cc1)O2 | 77.8% | 90.2% | 98.6% | 85.5% | 127% | 100% | 103% | 98.3% | 151% | 33.2% | 107% | 216% | 106% | 107% | 83.9% | 106% | 106% | 105% | 88.1% | 
18 | Cc1nn(-c2ccccc2)c2nc(C)n(-c3ccc(Br)cc3)c(=O)c12 | 26.6% | 32.1% | 48.6% | 34.1% | 53.1% | 44.8% | 26.9% | -30.4% (active) | 13.6% | 19.8% |  | 9.81% (active) | 25.9% | 36.3% | 40.1% | 41.7% | -31.7% (active) | 15% | 3.19% (active) | 30.6%
19 | CN[C@@]12CC3(C=CC(=O)C=C3)O[C@]1(Cc1ccc(OC)cc1)N(C)C(=O)N2 | 74.1% | 75.8% | 44% | 76.2% | 88.6% | 44.4% | 72.9% | 75.6% | 7.27% (active) | 73% |  | 17.2% | 6.34% (active) | 33.1% | 60.9% | 108% | 17.3% | 106% | 61.7% | 55.3%
20 | COc1ccc(-c2cc(C(=O)N=Nc3c(O)[nH]c4ccccc34)no2)cc1 | 97.9% | 97.4% | 94.9% | 81.5% | 118% | 107% | 86% | 84.6% | 101% | 106% |  | 96.9% | 103% | 97.7% | 105% | 103% | 108% | 95.3% | 102% | 102%
21 | O=C1C(=O)N(CCCCn2cc(CO)nn2)c2ccccc21 | 98.8% | 92.4% | 104% | 87.7% | 102% | 101% | 87.8% | 99.4% | 104% | 95.7% |  | 99.3% | 102% | 98.6% | 99.2% | 100% | 115% | 98.8% | 100% | 106%
22 | CCCCCCCCSC1=CC(=O)C(OC)=C(OC)C1=O | 26.3% | 43.8% | 10.7% | -92.7% (active) | -99.3% (active) | -77.8% (active) | -45.6% (active) | 65.5% | -15.8% (active) | -5.17% (active) |  | -24.5% (active) | -9.18% (active) | 28% | 21.5% | 86.4% | -40.8% (active) | 63% | -27.1% (active) | 43.2%
23 | C[C@@H]1CC[C@@H]2[C@@H]1[C@H](OC(=O)/C=C/c1ccccc1)[C@]1(c3ccccc3)C[C@@H](OC(=O)CO)[C@@]2(C)O1 | 97.7% | 88.4% | 21.8% | -68.1% (active) | 98.6% | 4.8% (active) | 15.4% | -22.3% (active) | 93% | 92.1% |  | 97.7% | 54.3% | 99.8% | 103% | 96.1% | 103% | -20% (active) | 62.1% | 93.6%
24 | CCN(CC)CCCCNc1ccc(NCCCCN(CC)CC)c2c1C(=O)c1ccccc1C2=O | 105% | 100% | 84.1% | 62.3% | 57.8% | 88.4% | 81.5% | 110% | 78.6% | 62.9% |  | 47.8% | 72.9% | 114% | 84.1% | 122% | 91.5% | 101% | 83.4% | 71.8%
25 | CCOC(=O)CC(=O)c1c(C)cc(C)cc1C | 93.4% | 105% | 94.1% | 92.9% | 116% | 83.7% | 97% | 96.8% | 90.9% | 78.7% |  | 90.3% | 102% | 84.1% | 113% | 105% | 117% | 91.7% | 102% | 108%
26 | COCCCN=C(N)c1ccc(NC(=O)c2ccc(C(=O)Nc3ccc(C(N)=NCCCOC)cc3)cc2)cc1 | 102% | 76.9% | 95% | 96.6% | 113% | 113% | 95.2% | 208% | 108% | 85.9% | 72.3% |  | 106% | 110% | 105% | 115% | 154% | 151% | 112% | 
